Laboratory results: the supplement of paper PMC6555819

Tests used:
Assay in all cases: PBM binding z-score (relative to random genomic background probes); higher = stronger binding; sequences stand for … in GC…GCGATTGACAGCGTAGAATGAAGG
[1] = system: RARb homodimer (NR concentration 270 nM)
Procedure, shortened: (§1)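 For binding z-scores, the reference was random background probes on custom Agilent 4×180K protein-binding microarrays. These arrays were incubated 1 h with ligand-free nuclear receptor dimers in PBS pH 7.4, 2% milk, 0.02% Triton X-100, 1 mM DTT, 0.2 mg/mL BSA and 0.4 mg/ml salmon testes DNA. Fluorescence was scanned after antibody detection of each partner (one per run) and regression-normalized.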

[2] = system: RARg:RXRa (NR concentration 270 nM, RXRa partner concentration 90 nM)
Procedure, shortened: as §1

[3] = system: RARg homodimer (NR concentration 270 nM)
Procedure, shortened: as §1

[4] = system: RXRa DBDmut IVT, anti-RXR (DBD mutation: RXRa K156A/R161A, NR concentration 90 nM)
Procedure, shortened: as §1

[5] = system: RXRa homodimer (NR concentration 180 nM)
Procedure, shortened: as §1

[6] = system: THRa:RXRa (NR concentration 90 nM, RXRa partner concentration 90 nM)
Procedure, shortened: as §1

[7] = system: THRa homodimer (NR concentration 90 nM)
Procedure, shortened: as §1

[8] = system: VDR homodimer (NR concentration 270 nM)
Procedure, shortened: as §1

Row | Sequence | PBM binding z-score [1] | PBM binding z-score [2] | PBM binding z-score [3] | PBM binding z-score [4] | PBM binding z-score [5] | PBM binding z-score [6] | PBM binding z-score [7] | PBM binding z-score [8]
1 | CAAACTAGGTTACCGGAAGGTCAAAGTCCGCATG | 4.55 | 6.15 | 4.19 | 0.838 | 4.64 | 3.68 | 1.66 | 2.56
2 | ATCTGTAGGTAAAAGTTCAGTGAATCCCGAGGAT | 2.42 | 1.79 | 1.84 | 0.663 | 1.65 | 0.83 | -0.173 | 1.36
3 | TAAACAGGGTCAAAGGCCAGAGTACGAATGTCGA | 3.41 | 5.73 | 4.81 | 3.1 | 7.01 | 3.51 | 0.558 | 3.45
4 | TCGCCTAGGTCATTCAGGGGCCAGTATAGAAAGC | 3.67 | 6.06 | 4.29 | 2.42 | 2.95 | 3.52 | 1 | 1.4
5 | TCTGATAGGTCAACGATGGTCAGCTAATCTGCTA | 3.94 | 5.15 | 5.89 | 1.21 | 4.73 | 3.1 | -0.296 | -0.032
6 | GCGGCTAGGTCAACTGATGGTCAGCTAAAGCTCG | 3.7 | 5.19 | 5.19 | 1.17 | 2.84 | 2.95 | 0.698 | -0.00796
7 | GATACAGGGTCAGCTAGAGGCCAGAGTCTGGAAA | 3.39 | 6.56 | 5.07 | 1.7 | 4.07 | 2.9 | 0.144 | 0.522
8 | CGTCCAGGGTCAAAGGTCAGTGAAGAGATGACGG | 5.11 | 8.3 | 7 | 2.98 | 9.93 | 4.54 | 1.48 | 3.04
9 | CCTATTAGTTGACCATAAGGGCAACCGGAGCTCG | 2.03 | 1.22 | 1.19 | 0.709 | 0.658 | 1.87 | 1.53 | 1.15
10 | GCTATTAGCTGAAAGGGCAACCGAATGATTCTCG | 1.53 | 0.817 | 0.974 | 0.616 | 0.703 | 0.363 | -0.714 | -0.0197
11 | GGATCGAGGGCAAAGTTGATAGCATCTGTCGACG | 1.47 | 2.12 | 1.7 | 2.4 | 2.08 | 1.39 | -0.165 | 1.94
12 | ATATGTAGGTTAGCAGGGGTCATTCAGACTAGGC | 4.08 | 5.19 | 3.61 | 1.99 | 6.36 | 4.61 | 1.78 | 5.34
13 | ACAGACAGGTGAGTGAAGGTAACTCAACTGGACG | 0.036 | 0.211 | 0.661 | -0.368 | 0.324 | 1.75 | -0.422 | -0.644
14 | CGTCCAAGGTTAGAGAGGTCAGTGAATGCCGAGT | 4.23 | 3.53 | 4.13 | 1.67 | 3.43 | 3.22 | 1.3 | 3.15
15 | TCCCGGAGGACACGAAAGGTCAGAGCTCGACATC | 4.78 | 4.89 | 5.23 | 0.811 | 3.89 | 3.88 | 1.31 | 0.948
16 | ATATGTAGGTTATCGGGTCATTGAGTTTGCGCAT | 3.16 | 3.43 | 2.61 | 1.94 | 3.51 | 3.42 | 2.76 | 5.54
17 | TTACCAGGGTGAGCTGAGGTCGTTGATCCAACTC | 1.24 | 1.08 | 0.39 | -0.148 | 1.37 | 4.67 | 1.57 | 2.47
18 | ACAGAAAGGTGAGTGAAGGTAACTCAGCTGGACG | 1.15 | 1.58 | 1.59 | -0.371 | 1.28 | 2.58 | -0.361 | -0.509
19 | AGAATGAGGTTAATATCAGGGAAACAGAATACAT | 0.835 | 1.84 | 1.48 | 1.22 | 2.14 | 2.36 | 0.795 | 0.82
20 | TTACCAAGGTGAAGGTCGTTGACCCCTCTGTAGA | 3.35 | 3.33 | 2.12 | 0.133 | 4.95 | 3.6 | 1.43 | 1.51
21 | TCATATAGGTAAACAGGTGAAAATCCGTAAGTTA | 0.649 | 0.838 | 0.551 | 1.57 | 1.52 | 0.866 | 0.391 | 0.265
22 | ACTAGCAGGCCAAGTGTCACTCAAGATTAGTCCG | 0.681 | 0.433 | 0.865 | 0.117 | 0.215 | 0.0959 | -0.248 | -0.143
23 | ATCTCGAGGTAAGACTCAGTTCAGTGAAGAACGC | 0.343 | 0.254 | 0.121 | 0.0712 | -0.00615 | 1.24 | 0.382 | 1.13
24 | CCTACTGGGCCATTCAGCGGTCATTGATCATATG | 1.85 | 1.97 | 1.02 | -0.0941 | -0.0428 | 0.283 | 0.0718 | 0.166
25 | AGAATGATGTTACCAAAGATCAGGGAAACGCTTG | -0.737 | 0.0194 | 0.432 | -0.312 | 0.387 | -0.115 | -0.58 | -0.437
26 | GCGACTGGGGCATCAGCAGATTACCATAACTTAA | 0.257 | -0.0173 | 0.481 | 0.186 | -0.143 | -0.135 | -0.286 | -0.431
27 | TCTATTAGTGGATTAGGGCAACCGAAACAGCGGA | 0.492 | 0.384 | 0.643 | 1.06 | 0.49 | 0.449 | 0.4 | 0.393
28 | ATCTCTAGGTAACTAGTTCAGTGAAAGAGAGGAC | 0.47 | 0.193 | 0.685 | -0.215 | 0.0901 | 0.996 | 0.507 | 0.877
